In PubChem BioAssay (NCI):
This is part of a sample that, as a whole, favours compounds with a hit. Of some 83,000 tested, about 20% had one in any assay.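 Method: cells in 96-well plates; compound added at one concentration; 48 h incubation; percent growth measured; values under 10 scored active.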 Values without a mark were called inactive. Calls of active or inactive are those of the source.

Key:
Test in all cases: NCI-60 one-dose screen, 48 h (100 = growth as untreated, 0 = no growth, -100 = all killed)
[1] = system: NCI-H23 lung; details: 10 µM unless noted
[2] = system: NCI-H226 lung; details: 10 µM unless noted
[3] = system: NCI-H322M lung; details: 10 µM unless noted
[4] = system: NCI-H460 lung; details: 10 µM unless noted
[5] = system: HOP-92 NSCLC; details: 10 µM
[6] = system: A549/ATCC NSCLC; details: 10 µM unless noted
[7] = system: 786-0 renal; details: 10 µM unless noted
[8] = system: COLO 205 colon; details: 10 µM unless noted
[9] = system: DU-145 prostate; details: 10 µM unless noted
[10] = system: K-562 leukemia; details: 10 µM unless noted
[11] = system: MALME-3M melanoma; details: 10 µM unless noted
[12] = system: MDA-MB-231 breast; details: 10 µM unless noted
[13] = system: RXF 393 renal; details: 10 µM unless noted
[14] = system: SF-268 CNS; details: 10 µM unless noted
[15] = system: SF-295 CNS; details: 10 µM unless noted
[16] = system: SF-539 CNS; details: 10 µM unless noted
[17] = system: UACC-257 melanoma; details: 10 µM unless noted
[18] = system: M14 melanoma; details: 10 µM unless noted
[19] = system: NCI-H522 lung; details: 10 µM

| SMILES | growth [1] | growth [2] | growth [3] | growth [4] | growth [5] | growth [6] | growth [7] | growth [8] | growth [9] | growth [10] | growth [11] | growth [12] | growth [13] | growth [14] | growth [15] | growth [16] | growth [17] | growth [18] | growth [19] [%] |
| --- | --- | --- | --- | --- | --- | --- | --- | --- | --- | --- | --- | --- | --- | --- | --- | --- | --- | --- | --- |
| CCCCCCCCCC[N+](C)(C)C | 28.8% | 45% | 75.6% | 13% | -24.5% (active) | 34.3% | 8.96% (active) | -49.9% (active) | 34% | 22.3% | 24.8% | 14.3% | -42.3% (active) | 13.2% | 36.1% | 1.4% (active) | 66.3% | 6.8% (active) |  |
| C[C@@H](c1ccc2c(c1)[nH]c1ccc(Cl)cc12)c1nc2ccc(Cl)cc2[nH]1 | 85.6% | 101% | 85.8% | 82.4% | 99.5% | 88.3% | 75.9% | 116% | 90.7% | 52.6% |  | 60.1% | 101% | 80.9% | 99.4% | 85.7% | 98% | 100% |  |
| COc1ccc(OC)c(Cn2cc3c(c2-c2ccccc2)CCc2cnoc2-3)c1 | 60.8% | 78.8% | 57.5% | 22.7% | 59.8% | 50.8% | 66.6% | 35.9% | 94.7% | 16.6% |  | 64.7% | 80% | 71.8% | 22.8% | 54.9% | 79.5% | 50.7% |  |
| CCCCCCCCCCCCCCCCCC1=NCCN1CCNC(C)=O | 93% | 100% | 90.6% | 50.5% | 62.1% | 79.3% | 92.3% | 92.6% | 69.7% | 26.4% | 98.9% | 66.3% | 99% | 88.7% | 108% | 86.8% | 108% | 101% |  |
| COc1ccc(/C=C/C(=O)/C=C/c2cc3ccccc3[nH]c2=O)cc1 | 70.4% | 90.9% | 109% | 92.7% | 89.8% | 51.3% | 93.1% | 55.8% | 81.2% | 4.13% (active) | 32.6% | 64.5% | 30.6% | 47.8% | 104% |  | 74.8% |  |  |
| Clc1ccc(N/N=C(\c2ccccc2)c2ccccn2)nc1 | 19.2% | 5.46% (active) | 16.3% | 1.31% (active) | 31.3% | 3.53% (active) | 12.7% | 15.9% | 22.7% | 7.96% (active) | 20% | 37% | 24.6% | 10.5% | 1.66% (active) | -0.842% (active) | -7.64% (active) |  |  |
| N=C(N)c1ccc(-c2ccc(-c3ccc(F)cc3)s2)cc1 | -91.8% (active) | -77.3% (active) | -91.2% (active) | -88.9% (active) | -86.2% (active) | -74.2% (active) | -82.1% (active) |  | -92.9% (active) | -62.9% (active) | -75.6% (active) | -86.8% (active) | -98.4% (active) | -79.9% (active) | -94.1% (active) | -95.4% (active) | -79.5% (active) | -83.1% (active) |  |
| CCOC(=O)c1c2c(cn1Cc1ccccc1)-c1oncc1CC2 | 106% | 79.4% | 92.8% | 112% | 61.8% | 95.1% | 83.9% | 123% | 107% | 101% | 114% | 90.6% | 93.3% | 83.6% | 98.5% | 86% | 112% | 111% |  |
| Cc1nc2c(nnn2-c2ccccc2)c2nc(-c3ccccc3)oc(=O)c12 | 109% | 99.8% | 103% | 116% | 107% | 116% | 101% | 115% | 117% | 106% | 115% | 109% | 109% | 108% | 101% | 97.7% | 123% | 102% |  |
| Cc1ccc(C(C)C)c(OCc2ccc(C(=O)N/N=C/c3cccc(O)c3O)cc2)c1 | 25.9% | 68.1% | 43.1% | 12.5% | 37.9% | 52.9% | 16% | 16.3% | 33.6% | 4.92% (active) | 29.6% | 41.1% | 48.3% | 25.6% | 36.1% | 26% | 58.8% | 18.1% |  |
| COc1ccc(/C=C(/C(=O)N2CCCCC2)c2cc(OC)c(OC)c(OC)c2)cc1 | 36.3% | 94.8% | 45.2% | 11.6% | 45.5% | 34.9% | 23.5% | -14.6% (active) | 9.17% (active) | 11% |  | 41.5% | -1.64% (active) | 50.1% | 14.1% | -10.5% (active) | 75% | -6.93% (active) |  |
| O=c1[nH]c(=S)[nH]c(O)c1/C=C1\C=Nc2ccccc21 | 82.5% | 90.5% | 110% | 79.5% | 54.2% |  | 107% | 78.8% | 108% | 99.4% | 99.5% | 64.5% |  | 70% | 43% | 94.2% | 80.5% | 92.3% | 91.5 |
| CC(=O)OC1CC2C3CCC4C[C@@H](NC(=O)C=C(C)C)CC[C@]4(C)C3CC[C@]2(C)[C@H]1C(C)N(C)C (some centres undefined) | 40.6% | 30.5% | -2.28% (active) | -39.9% (active) | -36.2% (active) | 11.6% |  | -84% (active) | 31.6% | -37.5% (active) | -54% (active) | -36.1% (active) | -64.6% (active) | -63% (active) | -37.6% (active) | -76.5% (active) | -58.4% (active) | -59.9% (active) | 61.2 |
| CCOC(=O)NNc1[nH]c(-c2ccc(OC)cc2)cc1C#N | 88.9% | 101% | 79.4% | 99.1% | 76.4% | 100% | 94.8% | 14.5% | 108% | 68.9% |  | 89.8% | 96% | 103% | 111% | 94.3% | 92.5% |  |  |
| CCOC(=O)C1=C(C(F)(F)F)NC(=O)NC1CN1C(=O)c2ccccc2C1=O (centres undefined) | 99.3% | 111% | 107% | 112% | 60.8% | 115% | 104% | 116% | 106% | 76.1% | 113% | 100% | 106% | 103% | 104% | 100% | 103% |  |  |
| CCNc1nnc(COc2ccc(CNC(=O)CCCC/C=C/C(C)C)cc2OC)o1 | 93.7% | 101% | 107% | 103% | 98.3% | 97% | 95.5% | 110% | 109% | 91.6% |  | 104% | 120% | 97.1% | 97.1% | 104% | 105% |  |  |
| O=C1OC(c2ccc(-c3ccccc3)cc2)=C/C1=C/c1c2ccccc2cc2ccccc12 | 99.4% | 78.5% | 113% | 94.5% | 79.2% | 25.8% |  | 101% | 121% | 93.3% | 113% | 98.5% |  | 95.9% |  | 110% | -47.9% (active) | 108% | 109 |
| CCCCCCCCCCCCCCCC[n+]1cccc(C#N)c1 | 76.8% | 80.2% | 82.8% | 71.6% | 48.7% | 87.7% | 70.3% | 31.9% | 68.2% | 6.02% (active) | 92% | 69.7% | 17.4% | 53.3% | 91.5% | 25.5% | 103% | 62% |  |
